Reference: PubChem BioAssay (NCATS)
Inconclusive results are not listed. Calls of active or inactive are those of the source. Unless noted, the call rests on the fitted dose curve.

Tests used:
[1] = molecular target: Glucocorticoid receptor (Homo sapiens) (UniProt P04150); assay: qHTS assay for small molecule antagonists of glucocorticoid receptor signaling (AID 588533; active means well fitted inhibition curve with a large enough effect in the signal ratio, with a control signal flat, not every such curve was filed as active; the % refers to the signal ratio;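 further: cells stimulated with 2 nM dexamethasone as agonist; on the % scale 0 is the no-effect control and ±100 the full control effect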)
Sequence of Glucocorticoid receptor (Homo sapiens) (P04150 whole entry, looked up): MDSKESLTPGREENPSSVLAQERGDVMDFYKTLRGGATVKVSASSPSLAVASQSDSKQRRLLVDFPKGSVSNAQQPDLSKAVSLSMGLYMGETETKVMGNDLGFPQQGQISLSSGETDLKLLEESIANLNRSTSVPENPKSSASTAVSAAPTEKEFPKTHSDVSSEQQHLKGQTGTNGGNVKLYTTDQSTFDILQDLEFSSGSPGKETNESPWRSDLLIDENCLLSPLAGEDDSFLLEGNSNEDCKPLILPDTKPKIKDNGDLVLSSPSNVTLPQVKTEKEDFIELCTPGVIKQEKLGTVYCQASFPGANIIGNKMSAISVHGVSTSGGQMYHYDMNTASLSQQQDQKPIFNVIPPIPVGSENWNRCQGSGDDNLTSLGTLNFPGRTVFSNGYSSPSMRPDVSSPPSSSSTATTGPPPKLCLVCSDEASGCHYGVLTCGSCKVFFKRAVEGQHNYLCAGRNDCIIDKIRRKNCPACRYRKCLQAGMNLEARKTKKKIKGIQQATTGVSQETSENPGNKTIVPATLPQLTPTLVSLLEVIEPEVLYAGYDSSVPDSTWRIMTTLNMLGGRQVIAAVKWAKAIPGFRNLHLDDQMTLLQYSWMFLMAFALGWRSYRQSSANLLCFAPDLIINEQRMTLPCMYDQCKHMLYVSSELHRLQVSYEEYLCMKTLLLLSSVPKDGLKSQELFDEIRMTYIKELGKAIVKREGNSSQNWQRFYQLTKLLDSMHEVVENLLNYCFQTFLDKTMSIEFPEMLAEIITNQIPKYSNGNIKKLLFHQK
Procedure, shortened: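 Antagonist-mode qHTS: compound titrations added to GRE-bla HeLa cells, then dexamethasone 2 nM final; 18 h, 37 C. CCF4 FRET fluorescence normalized to dexamethasone and DMSO; IC50 from Hill fit.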

[2] = molecular target: Peroxisome proliferator-activated receptor delta (Homo sapiens) (UniProt Q03181); assay: qHTS assay for small molecule agonists of peroxisome proliferator-activated receptor delta signaling (AID 588534);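 further: 0% = DMSO basal wells and 100% = positive control agonist at 10 µM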
Sequence of Peroxisome proliferator-activated receptor delta (Homo sapiens) (Q03181 whole entry, looked up): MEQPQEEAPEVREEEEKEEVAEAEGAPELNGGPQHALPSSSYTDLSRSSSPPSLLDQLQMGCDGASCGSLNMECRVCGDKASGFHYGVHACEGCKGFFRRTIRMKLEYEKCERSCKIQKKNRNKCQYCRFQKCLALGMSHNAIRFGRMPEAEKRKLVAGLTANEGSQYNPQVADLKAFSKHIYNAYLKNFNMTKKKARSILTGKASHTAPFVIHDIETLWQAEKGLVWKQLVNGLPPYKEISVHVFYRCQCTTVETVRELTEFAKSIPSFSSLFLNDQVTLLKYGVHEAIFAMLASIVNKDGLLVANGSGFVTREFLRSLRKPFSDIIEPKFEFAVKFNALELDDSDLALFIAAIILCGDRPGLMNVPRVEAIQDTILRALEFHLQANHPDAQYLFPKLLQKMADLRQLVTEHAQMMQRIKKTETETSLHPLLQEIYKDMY
Procedure, shortened: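 Fluorescence from CCF4 substrate cleavage by beta-lactamase reporter, read 2 hrs at RT, measured agonist activity. Compounds were tested with 18 hrs exposure at 37 C. Concentration-response data fitted to Hill equation.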

[3] = qHTS assay for small molecule antagonists of peroxisome proliferator-activated receptor delta signaling (AID 588535); conditions: HEK293T PPARd-UAS-bla, beta-lactamase FRET ratio, 18 h; 460 nm channel;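 further: cells co-treated with a PPAR-delta agonist as stimulator during compound exposure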
Procedure, shortened: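 HEK293T PPAR-delta-UAS-bla cells, 4000/well, 2% charcoal/dextran FBS; 5 h 37 C; cpd titration; 18 h 37 C; CCF4 2 h RT; FI 460/530 nm; Hill fit → IC50, efficacy.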

[4] = molecular target: Vitamin D3 receptor (Homo sapiens) (UniProt P11473); assay: qHTS assay for small molecule agonists of vitamin D receptor signaling (AID 588543);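 further: 0% = DMSO basal and 100% = reference agonist control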
Sequence of Vitamin D3 receptor (Homo sapiens) (P11473 whole entry, looked up): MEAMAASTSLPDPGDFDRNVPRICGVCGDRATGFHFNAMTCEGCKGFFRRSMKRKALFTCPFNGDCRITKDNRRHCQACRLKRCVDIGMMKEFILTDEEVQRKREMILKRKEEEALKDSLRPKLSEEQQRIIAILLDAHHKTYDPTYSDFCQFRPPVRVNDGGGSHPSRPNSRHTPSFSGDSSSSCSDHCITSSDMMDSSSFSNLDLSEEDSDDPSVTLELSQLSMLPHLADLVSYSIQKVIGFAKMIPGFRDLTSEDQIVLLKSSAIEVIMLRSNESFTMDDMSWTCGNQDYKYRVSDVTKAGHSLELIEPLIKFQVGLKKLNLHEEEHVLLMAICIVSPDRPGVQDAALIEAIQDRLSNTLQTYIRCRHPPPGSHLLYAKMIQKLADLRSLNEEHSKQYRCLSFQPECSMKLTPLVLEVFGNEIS
Procedure, shortened: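 Reporter cells (HEK293T, VDR-UAS-bla) were seeded in medium with 2% charcoal-stripped serum and incubated 5 h, then compounds in concentration series were added for 16 h at 37 °C. Stimulation was scaled between DMSO basal and 50 nM 1α,25-dihydroxyvitamin D3.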

[5] = qHTS assay for small molecule agonists of retinoid X receptor alpha signaling (AID 588544); conditions: HEK293T RXRa-UAS-bla, beta-lactamase reporter, 18 h; 530 nm emission;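 on activation: 0% = DMSO basal wells and 100% = reference agonist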
[6] = molecular target: Retinoic acid receptor RXR-alpha (Homo sapiens) (UniProt P19793); assay: as above
Sequence of Retinoic acid receptor RXR-alpha (Homo sapiens) (P19793 whole entry, looked up): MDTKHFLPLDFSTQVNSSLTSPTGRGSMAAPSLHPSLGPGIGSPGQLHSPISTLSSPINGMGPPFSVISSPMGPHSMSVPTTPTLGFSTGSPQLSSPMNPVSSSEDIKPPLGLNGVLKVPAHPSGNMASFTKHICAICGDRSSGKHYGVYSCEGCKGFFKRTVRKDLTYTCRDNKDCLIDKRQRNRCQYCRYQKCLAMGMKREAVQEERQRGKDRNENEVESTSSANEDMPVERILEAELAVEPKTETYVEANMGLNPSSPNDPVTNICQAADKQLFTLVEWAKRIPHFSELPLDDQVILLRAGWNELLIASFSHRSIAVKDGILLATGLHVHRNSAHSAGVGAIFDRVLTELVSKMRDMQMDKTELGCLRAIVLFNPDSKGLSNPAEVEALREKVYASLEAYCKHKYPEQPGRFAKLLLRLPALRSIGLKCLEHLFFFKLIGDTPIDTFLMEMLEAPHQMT

[7] = molecular target: Thyroid hormone receptor beta (Homo sapiens) (UniProt P10828); assay: qHTS assay for small molecule agonists of thyroid hormone receptor beta signaling (AID 588545)
Sequence of Thyroid hormone receptor beta (Homo sapiens) (P10828 whole entry, looked up): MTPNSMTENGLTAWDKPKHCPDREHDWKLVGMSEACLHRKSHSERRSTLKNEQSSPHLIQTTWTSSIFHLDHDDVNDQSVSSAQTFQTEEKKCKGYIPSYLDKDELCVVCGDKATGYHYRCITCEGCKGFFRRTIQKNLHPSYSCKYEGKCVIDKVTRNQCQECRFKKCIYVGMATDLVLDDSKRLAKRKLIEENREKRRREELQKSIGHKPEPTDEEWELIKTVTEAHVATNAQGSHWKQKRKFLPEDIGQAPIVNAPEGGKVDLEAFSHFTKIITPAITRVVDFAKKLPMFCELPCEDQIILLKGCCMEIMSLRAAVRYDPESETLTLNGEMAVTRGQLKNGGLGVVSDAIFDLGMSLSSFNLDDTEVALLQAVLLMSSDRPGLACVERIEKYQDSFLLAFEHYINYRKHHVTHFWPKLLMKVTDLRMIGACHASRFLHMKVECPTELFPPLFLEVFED
Procedure, shortened: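 Agonist activity was read as beta-lactamase CCF4 fluorescence (405 ex, 460/530 em), scaled between DMSO (0%) and 10 nM T3 (100%), then Hill-fitted for EC50 and efficacy. HEK 293 TR-UAS-bla cells in 2% charcoal/dextran FBS medium were exposed 18 h at 37 C.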

[8] = qHTS assay for small molecule antagonists of retinoid X receptor alpha signaling (AID 588546; active means well fitted inhibition curve with a large enough effect in the signal ratio, with a control signal flat, not every such curve was filed as active; the % refers to the signal ratio;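 further: cells stimulated with 9-cis-retinoic acid as agonist; on the % scale 0 is the no-effect control and ±100 the full control effect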); conditions: HEK293T RXRa-UAS-bla, beta-lactamase ratio, antagonist mode; measured here: W530 green channel, cytotoxicity proxy
Procedure, shortened: (§1)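 Beta-lactamase reporter inhibition, read as CCF4 fluorescence ratio (ex 405, em 460/530 nm) after 2 h at RT. HEK293T UAS-bla cells, 2500/well, were stimulated with 9-cis-RA at 500 or 100 nM final alongside test compound for 18 h at 37 C.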

[9] = molecular target: Retinoic acid receptor RXR-alpha (Homo sapiens) (UniProt P19793); assay: as above; conditions: HEK293T RXRa-UAS-bla, beta-lactamase ratio, antagonist mode
Procedure, shortened: as §1

[10] = molecular target: Thyroid hormone receptor beta (Homo sapiens) (UniProt P10828); assay: qHTS assay for small molecule antagonists of thyroid hormone receptor beta signaling (AID 588547; active means well fitted inhibition curve with a large enough effect in the signal ratio, with a control signal flat, not every such curve was filed as active; the % refers to the signal ratio;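 further: cells stimulated with 0.4 nM T3 agonist during compound exposure; series mostly up to about 77 µM; on the % scale 0 is the no-effect control and ±100 the full control effect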); conditions: TR-UAS-bla HEK293, beta-lactamase ratio, antagonist mode, 18 h
Procedure, shortened: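 Inhibition of T3-driven (0.4nM final) beta-lactamase reporter activity was measured over 0.59 nM to 92 uM compound after 18 h at 37 C. The cells were GripTite HEK293 TR-UAS-bla in charcoal/dextran-stripped serum, with CCF4 ratio read-out and IC50 from Hill fits.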

[11] = qHTS assay for small molecule activators of the p53 signaling pathway (AID 651743; active means well fitted activation curve with a large enough effect in the signal ratio, not every such curve was filed as active; the % refers to the signal ratio; further: series mostly up to about 92 µM; % of control where 0% means no effect); conditions: HCT-116 p53RE-bla, beta-lactamase FRET ratio, 16 h; activation: stronger effect = higher value
Procedure, shortened: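 Read-out is fluorescence intensity from the LiveBLAzer B/G FRET substrate, added for 2 hours at room temperature after HCT-116 p53RE-bla cells had been incubated with compounds for 16 hours at 37 C.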

[12] = qHTS assay for environmental chemicals that activate the Aryl hydrocarbon Receptor (AhR) signaling pathway (AID 651777; active means well fitted curve in the direction sought with a large enough effect; an effect the other way counts as inactive or inconclusive; further: % of control where 0% means no effect; nearly all actives have a fitted effect of over 15% in size); conditions: 1A2-DRE human hepatoma cells, luciferase, 24 h; activation: stronger effect = higher value
Procedure, shortened: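 Concentration–response screening used 1,200 1A2-DRE cells per well, 24 hr compound exposure (37 C, 5% CO2), and One-Glo luminescence as the AhR-driven CYP1A2 reporter signal.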

[13] = molecular target: Peroxisome proliferator-activated receptor alpha (Homo sapiens) (UniProt Q07869); assay: qHTS assay for small molecule agonists of the peroxisome proliferator-activated receptor alpha (PPARalpha) signaling pathway (AID 651778; active means well fitted curve in the direction sought with a large enough effect; an effect the other way counts as inactive or inconclusive; further: % of control where 0% means no effect); conditions: PathHunter PPARalpha complementation, chemiluminescence, 6 h; max response: stronger effect = higher value
Sequence of Peroxisome proliferator-activated receptor alpha (Homo sapiens) (Q07869 whole entry, looked up): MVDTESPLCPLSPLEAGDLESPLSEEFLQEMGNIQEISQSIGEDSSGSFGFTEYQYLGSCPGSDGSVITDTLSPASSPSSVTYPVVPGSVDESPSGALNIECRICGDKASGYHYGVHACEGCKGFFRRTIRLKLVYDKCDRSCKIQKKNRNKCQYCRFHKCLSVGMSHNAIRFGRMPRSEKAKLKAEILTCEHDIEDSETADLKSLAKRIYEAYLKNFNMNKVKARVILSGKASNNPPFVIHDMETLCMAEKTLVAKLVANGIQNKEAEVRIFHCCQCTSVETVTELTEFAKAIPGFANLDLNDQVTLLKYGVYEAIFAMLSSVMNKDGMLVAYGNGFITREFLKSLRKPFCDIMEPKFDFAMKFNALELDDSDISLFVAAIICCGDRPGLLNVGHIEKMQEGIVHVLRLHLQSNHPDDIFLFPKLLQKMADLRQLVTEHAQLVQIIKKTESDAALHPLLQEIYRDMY
Procedure, shortened: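 Chemiluminescence from complemented enzyme reported PPARalpha activation in cells after 6 hr of compound treatment at 37 C. The detection reagent was incubated for 60 min at room temperature, and compounds were scored as agonists.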

[14] = qHTS assay for small molecule agonists of the antioxidant response element (ARE) signaling pathway measured by Nrf2-dependant transcriptional activity (AID 720636; active means well fitted curve in the direction sought with a large enough effect in the repeat runs; an effect the other way counts as inactive or inconclusive;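 further: HepG2 cells with an ARE-driven luciferase reporter; % of control where 0% means no effect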)
Procedure, shortened: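 Attachment 6 hr at 37 C, then compound versus DMSO vehicle for 16 hr in ARE-luc HepG2 cells (1% dialyzed FBS); luminescence recorded 30 min after ONE-Glo addition at room temperature.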

[15] = qHTS assay for small molecule agonists of the antioxidant response element (ARE) signaling pathway measured by Nrf2-dependant transcriptional activity - cell viability counter screen (AID 720653; active means well fitted curve in the direction sought with a large enough effect in the repeat runs; an effect the other way counts as inactive or inconclusive; further: on the % scale 0 is the no-effect control and ±100 the full control effect); conditions: ARE-bla HepG2 viability, CellTiter-Glo ATP luminescence, 16 h; max response: stronger effect = lower value
Procedure, shortened: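 Cytotoxicity counter screen: intracellular ATP quantified by CellTiter-Glo luminescence in the same ARE-bla HepG2 plates, after 16 h compound exposure and a 2 h beta-lactamase substrate step.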

[16] = qHTS assay for cell viability of HEK293 cells (AID 743288; active means well fitted curve in the direction sought with a large enough effect; an effect the other way counts as inactive or inconclusive; further: on the % scale 0 is the no-effect control and ±100 the full control effect; nearly all actives have a fitted effect of over 50% in size); conditions: ATP luminescence (CellTiter-Glo), 18 h; max response: stronger effect = lower value
Procedure, shortened: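 HEK293 parental, 2,000 cells/well; ≥5 h pre-incubation 37 C; pintool compound addition; 18 h, 37 C; CellTiter-Glo 30 min RT; luminescence read.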

[17] = molecular target: Bile acid receptor (Homo sapiens) (UniProt Q96RI1); assay: qHTS assay for small molecule agonists of farnesoid X receptor signaling (AID 588527); conditions: HEK293T FXR-UAS-bla, beta-lactamase ratio, 16 h; activation: stronger effect = higher value;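 further: series mostly up to about 77 µM; 0% = vehicle basal and 100% = reference agonist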
Sequence of Bile acid receptor (Homo sapiens) (Q96RI1 whole entry, looked up): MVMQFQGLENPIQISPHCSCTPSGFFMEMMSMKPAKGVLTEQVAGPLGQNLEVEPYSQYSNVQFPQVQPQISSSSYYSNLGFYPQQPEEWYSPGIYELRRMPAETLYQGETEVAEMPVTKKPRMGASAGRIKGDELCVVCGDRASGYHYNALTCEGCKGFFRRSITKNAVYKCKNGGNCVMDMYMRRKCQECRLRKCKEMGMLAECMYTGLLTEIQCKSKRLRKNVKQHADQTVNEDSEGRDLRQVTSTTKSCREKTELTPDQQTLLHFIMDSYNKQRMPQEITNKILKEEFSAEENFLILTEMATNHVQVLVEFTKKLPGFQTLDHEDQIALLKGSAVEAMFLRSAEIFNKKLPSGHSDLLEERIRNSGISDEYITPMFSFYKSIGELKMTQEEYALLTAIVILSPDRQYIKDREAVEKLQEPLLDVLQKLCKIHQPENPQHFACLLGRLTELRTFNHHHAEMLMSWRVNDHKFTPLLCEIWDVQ
Procedure, shortened: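 FXR-UAS-bla HEK293T cells (10% dialyzed FBS) preincubated 5-7 h at 37 C, then compounds at up to 92 uM for 16 h at 37 C. CCF4 beta-lactamase read-out after 2 h RT. Normalized to chenodeoxycholic acid (100 uM) and DMSO; Hill fit gave EC50 and efficacy.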

[18] = qHTS assay for cell viability of the p53RE-bla HCT-116 cell line (AID 743292; active means well fitted curve in the direction sought with a large enough effect; an effect the other way counts as inactive or inconclusive; further: nearly all actives have a fitted effect of over 55% in size; further: potency means the concentration at half of the fitted maximal effect)
Procedure, shortened: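 Compound-exposed HCT-116 (p53RE-bla) cells, 4,000 per well, were kept 16 h at 37 C following a 5 h preincubation. Cell number was estimated from total ATP by CellTiter-Glo luminescence read after 30 min at room temperature.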

[19] = molecular target: Nuclear receptor subfamily 1 group I member 2 (Rattus norvegicus) (UniProt Q9R1A7); assay: qHTS assay for small molecule activators of the rat pregnane X receptor (rPXR) signaling pathway (AID 651751; call rule not given here; further: 0% is about no effect); conditions: rPXR reporter cells, luciferase (One-Glo), 24 h
Sequence of Nuclear receptor subfamily 1 group I member 2 (Rattus norvegicus) (Q9R1A7 whole entry, looked up): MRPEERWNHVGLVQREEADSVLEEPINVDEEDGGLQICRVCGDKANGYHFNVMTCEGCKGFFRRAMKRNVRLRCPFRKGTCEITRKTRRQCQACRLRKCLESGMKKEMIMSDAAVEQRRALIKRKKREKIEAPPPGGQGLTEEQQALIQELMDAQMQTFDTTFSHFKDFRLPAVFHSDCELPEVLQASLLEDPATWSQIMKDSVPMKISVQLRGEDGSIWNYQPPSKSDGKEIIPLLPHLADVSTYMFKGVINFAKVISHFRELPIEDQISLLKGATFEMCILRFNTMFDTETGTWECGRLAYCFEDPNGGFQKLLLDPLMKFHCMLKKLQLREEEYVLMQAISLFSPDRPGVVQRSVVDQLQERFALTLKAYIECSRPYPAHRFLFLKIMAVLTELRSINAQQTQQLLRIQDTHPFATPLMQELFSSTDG

[20] = molecular target: Vitamin D3 receptor (Homo sapiens) (UniProt P11473); assay: qHTS assay for small molecule antagonists of vitamin D receptor signaling (AID 588541)
Procedure, shortened: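 Antagonist-mode beta-lactamase reporter assay: HEK293T VDR-UAS-bla cells were exposed to titrated compound alongside 1-alpha,25-dihydroxyvitamin D3 at 3 nM final for 16 h. Values were normalized to the 50 nM agonist control and DMSO basal, with IC50 and efficacy from Hill equation fits.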

Structure (SMILES)	Potency [1]	outcome [2]	max response [3] [%]	outcome [4]	max response [5] [%]	Potency [6]	Potency [7]	max response [8] [%]	max response [9]	activity change % (negative = inhibition) [10]	activation [11]	activation [12]	max response [13]	Potency [14]	max response [15]	max response [16]	activation [17]	Potency [18]	max response [19]	Potency [20]
C=CCOC(=O)C(C)(C)OC(=O)c1cc(-n2c(=O)cc(C(F)(F)F)n(C)c2=O)ccc1Cl	inactive	inactive	15.1	inactive	-7.31	inactive	inactive	-18.1	23.7% (inactive)	-9.78% (inactive)	4.39% (inactive)	1.35% (inactive)	2.63% (inactive)	inactive	-16.6% (inactive)	-6.91% (inactive)	–	–	–	–
CCC(C)(NC(=O)c1cc(Cl)c(C)c(Cl)c1)C(=O)CCl (centres undefined)	inactive	inactive	31.6	–	–	–	inactive	–	–	–	14.9% (inactive)	1.89% (inactive)	0.829% (inactive)	–	0.353% (inactive)	-19.8% (inactive)	-3.52% (inactive)	inactive	1.32% (inactive)	–
COc1cc(OC)nc(NC(=O)NS(=O)(=O)c2ncccc2OCC(F)(F)F)n1	inactive	inactive	-5.67	inactive	-19.3	inactive	–	-1.53	-28.8% (inactive)	–	-0.487% (inactive)	1.59% (inactive)	-0.694% (inactive)	inactive	-8.5% (inactive)	-8.98% (inactive)	0.378% (inactive)	inactive	-1.56% (inactive)	inactive
O=C1c2ccccc2C(=O)C1C(=O)C(c1ccccc1)c1ccc(Cl)cc1 (centres undefined)	–	inactive	65.6	inactive	-4.27	inactive	inactive	-2.15	36.5% (inactive)	–	–	3.58% (inactive)	-1.87% (inactive)	inactive	-33.5% (inactive)	-28.8% (inactive)	–	inactive	10.4% (inactive)	inactive
O=C(NC(=O)c1c(F)cccc1F)Nc1cc(Cl)c(OC(F)(F)C(F)F)c(Cl)c1	–	inactive	–	–	5.34	inactive	inactive	-11.9	21.4% (inactive)	–	-1.27% (inactive)	0.0082% (inactive)	-1.91% (inactive)	inactive	-11.1% (inactive)	-28.3% (inactive)	–	inactive	-0.359% (inactive)	–
CC(C)OC(=O)C(O)(c1ccc(Br)cc1)c1ccc(Br)cc1	–	–	–	inactive	–	–	–	–	–	–	–	8.09% (inactive)	–	inactive	-7.97% (inactive)	-24.4% (inactive)	5.65% (inactive)	70.8 µM (active)	–	inactive
